# PubChem BioAssay (NCI)
# About 83,000 compounds went through this panel and 20% of them were active in at least one assay; those are over-represented in the sample as a whole.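 The test compound was applied at a single concentration to cells in 96-well plates for 48 hours, and percent growth was recorded.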 Unmarked numbers belong to inactive results. Active and inactive are the calls of the source. Rule for the calls: active = growth percent below 10; inactive = the rest.
# System: U251 CNS
# Experiment: NCI-60 one-dose screen, 48 h (100 = growth as untreated, 0 = no growth, -100 = all killed)
# Settings: 10 µM unless noted
row,SMILES,growth
1,N#Cc1c(-c2ccc(F)cc2)nc(SCc2ccc(F)cc2)nc1N1CCNCC1,-95.5% (active)
2,N#Cc1c(-c2ccc(F)cc2)nc(SCc2ccccc2)nc1N1CCNCC1,-95.8% (active)
3,CS(=O)(=O)c1ccc(-n2nc(C(=O)NCc3ccccc3)cc2-c2ccc(Cl)cc2)cc1,80.7%
4,Cc1cccc(C)c1Nc1nnc(-c2c[nH]c3ccccc23)o1,95.6%
5,COc1ccc(/C=C/C(=O)c2ccc(S(=O)(=O)NCCNc3nc(N(C)C)nc(N4CCOCC4)n3)cc2)cc1,77.4%
6,COc1ccc(NC(=O)Cn2c(/C=C/c3cccc(Br)c3)nc3ccccc3c2=O)cc1,-1.66% (active)
7,O=C1CCC(N2C(=O)c3cccc(NCCCCCC(=O)N4CCN(c5ccc6nc7c(nc6c5C(F)(F)F)C(=O)c5ncccc5C7=O)CC4)c3C2=O)C(=O)N1 (stereo unspecified),-90.4% (active)
8,O=C(CSc1nnc(-c2ccc(-c3nc4ccc(Cl)cc4[nH]3)cc2)o1)Nc1ccccc1,-79.2% (active)
9,CC(C)(C)OC(=O)N1CCC2(CC1)Oc1ccccc1[C@H]1CC(c3ccc(Br)cc3)=NN12,82.8%
10,NS(=O)(=O)c1ccc(N2N=C(c3ccc(NC(=O)Nc4ccccc4)cc3)CC2c2ccc(Br)cc2)cc1 (stereo unspecified),-86.2% (active)
11,CC1=C(C(=O)OCc2ccccc2)C(c2ccc(N(C)C)cc2)n2c(nc3ccccc32)N1 (stereo unspecified),90.4%
12,Cc1ccc(O)cc1Nc1nc(SCCN2CCOCC2)nc2c1cnn2CC(Cl)c1ccc(Br)cc1 (stereo unspecified),15.4%
13,C/C(=N/O)c1ccc(NC(=O)CSc2nnc(-c3ccc(-c4nc5ccc(Cl)cc5[nH]4)cc3)o2)cc1,-95.8% (active)
14,CCCCNc1ccc2c3c(cccc13)C(=O)N(NCC(O)COc1ccc3c(C)cc(=O)oc3c1)C2=O (stereo unspecified),96.5%
15,COc1ccc2[nH]c(=O)cc(-n3ncc(C(=O)/C=C/c4cc(OC)c(OC)c(OC)c4)c3C)c2c1,-67.4% (active)
16,COc1ccc(-c2cc(-c3cc(OC)c(OC)c(OC)c3)[nH]c(=O)c2C#N)cc1,42.2%
17,COc1ccc2[nH]c(O)c(N=Nc3nc(-c4ccc(Br)cc4)cs3)c2c1,-39.5% (active)
18,COc1ccc2[nH]cc(-c3cc(N)n4nc(-c5c[nH]c6ccccc56)cc4n3)c2c1,-68.2% (active)
19,Nc1cc(-c2c[nH]c3ccc(F)cc23)nc2cc(-c3c[nH]c4ccccc34)nn12,-19.1% (active)

row,SMILES,growth
1,COC(=O)c1cccc(Oc2ccc(NC(=O)Nc3cc(C(F)(F)F)ccc3F)cc2)c1,40.4%
2,N#C/C(=C1/C(=O)Nc2ccccc21)c1nnc(NC(=O)c2ccc(-n3c(=O)[nH]c4ccccc4c3=O)cc2)s1,37.5%
3,Cc1ccc(N=Nc2c(N)nn3c(-c4cc5cc(Br)ccc5oc4=O)ccnc23)cc1,13%
4,Cc1ccc(C2CC(c3ccc(NC(=O)Nc4ccccc4)cc3)=NN2c2ccc(S(C)(=O)=O)cc2)cc1 (stereo unspecified),-63.5% (active)
5,O=C(NN1C(=O)/C(=C/C=C/c2ccc([N+](=O)[O-])o2)SC1=S)c1ccc(O)cc1,-91.4% (active)
6,COc1cc(CNC(=O)C[C@H](C)CCC=C(C)C)ccc1OCc1cn(-c2ccccc2F)nn1,61.6%
7,OC(c1ccccc1)(c1ccccc1)C1CCN(c2ccc3nnc(Cl)n3n2)CC1,45.9%
8,Cc1nc2sccn2c1-c1nnc(SCC(C)C)o1,78.2%
9,N#Cc1ccc(C(=O)CSc2nc3c(c(Nc4ccc(S(N)(=O)=O)cc4)n2)CCC3)cc1,-85.2% (active)
10,Cc1cccc(/C=C/c2ccc(NC(=S)NCCCCN(C)C)cc2)c1,-64.8% (active)
11,O=C(N/N=C/c1ccoc1)c1[nH]c2ccc(Br)cc2c1-c1ccccc1,-81.5% (active)
12,O=C(CSc1nc2sc3c(c2c(=O)n1-c1ccc(Cl)cc1)CCCC3)NNC(=O)c1ccc(F)cc1,37.8%
13,C=CCSc1nnc(-c2ccc(-c3nc4ccc(Cl)cc4[nH]3)cc2)o1,47.3%
14,O=C(N/N=C/c1ccc(Cl)cc1)c1ccc(OCc2nc3ccc(Cl)cc3[nH]2)cc1,-88.5% (active)
15,Cc1cccc(NCC(=O)N2CCN(c3ncnc4c3cnn4-c3ccccc3)CC2)c1,87.1%
16,CN(C)c1nc(NCCNS(=O)(=O)c2ccc(C(=O)/C=C/c3ccc(Cl)cc3)cc2)nc(N2CCOCC2)n1,-92% (active)
17,CC1=C(C(=O)Nc2ccccc2)C(c2cccc(Cl)c2Cl)n2c(nc3ccccc32)N1 (stereo unspecified),57.2%
18,CCOC(=O)/C(F)=C/C1CC1C(c1ccccc1)c1ccccc1 (stereo unspecified),109%
19,CN(C(=O)CN1C(=O)/C(=C/c2ccco2)SC1=S)C1CCS(=O)(=O)C1 (stereo unspecified),102%

# System: PC-3 prostate
# Experiment: as above
# Settings: 10 µM unless noted
row,SMILES,growth
1,N#Cc1c(-c2ccc(F)cc2)nc(SCc2ccc(F)cc2)nc1N1CCNCC1,11.3%
2,N#Cc1c(-c2ccc(F)cc2)nc(SCc2ccccc2)nc1N1CCNCC1,-51.6% (active)
3,CS(=O)(=O)c1ccc(-n2nc(C(=O)NCc3ccccc3)cc2-c2ccc(Cl)cc2)cc1,75.5%
4,Cc1cccc(C)c1Nc1nnc(-c2c[nH]c3ccccc23)o1,76.3%
5,COc1ccc(/C=C/C(=O)c2ccc(S(=O)(=O)NCCNc3nc(N(C)C)nc(N4CCOCC4)n3)cc2)cc1,77.4%
6,COc1ccc(NC(=O)Cn2c(/C=C/c3cccc(Br)c3)nc3ccccc3c2=O)cc1,79.3%
7,O=C1CCC(N2C(=O)c3cccc(NCCCCCC(=O)N4CCN(c5ccc6nc7c(nc6c5C(F)(F)F)C(=O)c5ncccc5C7=O)CC4)c3C2=O)C(=O)N1 (stereo unspecified),-19.8% (active)
8,O=C(CSc1nnc(-c2ccc(-c3nc4ccc(Cl)cc4[nH]3)cc2)o1)Nc1ccccc1,-13.6% (active)
9,CC(C)(C)OC(=O)N1CCC2(CC1)Oc1ccccc1[C@H]1CC(c3ccc(Br)cc3)=NN12,66.6%
10,NS(=O)(=O)c1ccc(N2N=C(c3ccc(NC(=O)Nc4ccccc4)cc3)CC2c2ccc(Br)cc2)cc1 (stereo unspecified),-45.2% (active)
11,CC1=C(C(=O)OCc2ccccc2)C(c2ccc(N(C)C)cc2)n2c(nc3ccccc32)N1 (stereo unspecified),80.8%
12,Cc1ccc(O)cc1Nc1nc(SCCN2CCOCC2)nc2c1cnn2CC(Cl)c1ccc(Br)cc1 (stereo unspecified),17%
13,C/C(=N/O)c1ccc(NC(=O)CSc2nnc(-c3ccc(-c4nc5ccc(Cl)cc5[nH]4)cc3)o2)cc1,-22.4% (active)
14,CCCCNc1ccc2c3c(cccc13)C(=O)N(NCC(O)COc1ccc3c(C)cc(=O)oc3c1)C2=O (stereo unspecified),84%
15,COc1ccc2[nH]c(=O)cc(-n3ncc(C(=O)/C=C/c4cc(OC)c(OC)c(OC)c4)c3C)c2c1,7.18% (active)
16,COc1ccc(-c2cc(-c3cc(OC)c(OC)c(OC)c3)[nH]c(=O)c2C#N)cc1,70.9%
17,COc1ccc2[nH]c(O)c(N=Nc3nc(-c4ccc(Br)cc4)cs3)c2c1,21%
18,COc1ccc2[nH]cc(-c3cc(N)n4nc(-c5c[nH]c6ccccc56)cc4n3)c2c1,10.9%
19,Nc1cc(-c2c[nH]c3ccc(F)cc23)nc2cc(-c3c[nH]c4ccccc34)nn12,10.3%

row,SMILES,growth
1,COC(=O)c1cccc(Oc2ccc(NC(=O)Nc3cc(C(F)(F)F)ccc3F)cc2)c1,69.9%
2,N#C/C(=C1/C(=O)Nc2ccccc21)c1nnc(NC(=O)c2ccc(-n3c(=O)[nH]c4ccccc4c3=O)cc2)s1,31.8%
3,Cc1ccc(N=Nc2c(N)nn3c(-c4cc5cc(Br)ccc5oc4=O)ccnc23)cc1,88.3%
4,Cc1ccc(C2CC(c3ccc(NC(=O)Nc4ccccc4)cc3)=NN2c2ccc(S(C)(=O)=O)cc2)cc1 (stereo unspecified),1.02% (active)
5,O=C(NN1C(=O)/C(=C/C=C/c2ccc([N+](=O)[O-])o2)SC1=S)c1ccc(O)cc1,-67.2% (active)
6,COc1cc(CNC(=O)C[C@H](C)CCC=C(C)C)ccc1OCc1cn(-c2ccccc2F)nn1,87.9%
7,OC(c1ccccc1)(c1ccccc1)C1CCN(c2ccc3nnc(Cl)n3n2)CC1,16.2%
8,Cc1nc2sccn2c1-c1nnc(SCC(C)C)o1,83.1%
9,N#Cc1ccc(C(=O)CSc2nc3c(c(Nc4ccc(S(N)(=O)=O)cc4)n2)CCC3)cc1,65.3%
10,Cc1cccc(/C=C/c2ccc(NC(=S)NCCCCN(C)C)cc2)c1,-40.4% (active)
11,O=C(N/N=C/c1ccoc1)c1[nH]c2ccc(Br)cc2c1-c1ccccc1,-37.3% (active)
12,O=C(CSc1nc2sc3c(c2c(=O)n1-c1ccc(Cl)cc1)CCCC3)NNC(=O)c1ccc(F)cc1,81.9%
13,C=CCSc1nnc(-c2ccc(-c3nc4ccc(Cl)cc4[nH]3)cc2)o1,63.2%
14,O=C(N/N=C/c1ccc(Cl)cc1)c1ccc(OCc2nc3ccc(Cl)cc3[nH]2)cc1,-10.1% (active)
15,Cc1cccc(NCC(=O)N2CCN(c3ncnc4c3cnn4-c3ccccc3)CC2)c1,70%
16,CN(C)c1nc(NCCNS(=O)(=O)c2ccc(C(=O)/C=C/c3ccc(Cl)cc3)cc2)nc(N2CCOCC2)n1,21.1%
17,CC1=C(C(=O)Nc2ccccc2)C(c2cccc(Cl)c2Cl)n2c(nc3ccccc32)N1 (stereo unspecified),18.1%
18,CCOC(=O)/C(F)=C/C1CC1C(c1ccccc1)c1ccccc1 (stereo unspecified),78.8%
19,CN(C(=O)CN1C(=O)/C(=C/c2ccco2)SC1=S)C1CCS(=O)(=O)C1 (stereo unspecified),102%
